These results are taken from PubChem BioAssay.

Values without a mark were called inactive. For part of these data: Entries with a potency or affinity are not part of this list. Active and inactive are the calls of the source. Unless noted, the rule behind the calls is not given here.

Assay [1] is described as follows: antimalarial activity against Dd2 strain (AID 2302;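 active = growth inhibition above 50% at the single 2 µM test dose, taken to imply half-maximal potency below 2 µM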;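 note: 0% = DMSO untreated growth and 100% = chloroquine plus artemisinin killed control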). The note with it: P. falciparum Dd2 in RBCs, LDH growth readout, 72 h; at 2 µM; active compounds read high.
Assay [2] in a line: human hepatoma cell viability loss – ATP luminescence, cytotoxicity control for P. falciparum antimalarial project, primary screen (AID 2303;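 active = inhibition above 50%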;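 note: 0% = DMSO wells and 100% = digitonin-killed cells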). Particulars: HepG2 viability, 24-48 h, at 10 µM, active compounds read high.
For assay [3], the target named is L-lactate dehydrogenase (Plasmodium falciparum (isolate CDC / Honduras)) (UniProt Q27743). As to the kind of experiment: PfLDH activity inhibition – cell lysate, 3D7 strain, counter-screen for P. falciparum growth inhibition project (AID 2304).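 Note: 0% = vehicle and 100% = reference inhibitor.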 The note with it: P. falciparum 3D7 crude extract, LDH APAD/NBT absorbance; at 2 µM; active compounds read high. (In general: The purpose of a counterscreen is to sort out artefacts and off-target activity.)
L-lactate dehydrogenase (Plasmodium falciparum (isolate CDC / Honduras)), sequence (Q27743 whole entry, looked up): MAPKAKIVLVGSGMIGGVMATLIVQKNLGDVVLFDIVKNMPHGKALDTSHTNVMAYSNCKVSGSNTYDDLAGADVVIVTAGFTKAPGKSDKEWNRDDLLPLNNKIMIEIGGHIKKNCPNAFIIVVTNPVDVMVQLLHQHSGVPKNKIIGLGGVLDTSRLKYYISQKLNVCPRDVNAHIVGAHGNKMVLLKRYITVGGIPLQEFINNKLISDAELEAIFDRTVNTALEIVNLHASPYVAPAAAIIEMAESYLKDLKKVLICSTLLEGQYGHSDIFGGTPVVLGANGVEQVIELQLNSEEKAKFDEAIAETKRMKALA

Assay [4] is described as follows: inhibition of 3D7 malaria parasite growth – strain 3D7 (AID 2306).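 Note: 0% = DMSO wells and 100% = chloroquine plus artemisinin control wells.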 The note with it: P. falciparum 3D7 erythrocytic growth, LDH absorbance, 72 h; at 2 µM; active compounds read high.
Assay [5] addresses Calcium-dependent protein kinase 1 (Plasmodium falciparum (isolate 3D7)) (UniProt P62344). As to the kind of experiment: PfCDPK1 kinase inhibitors, biochemical, TCAMS library (AID 1159585; cut-off not given, nearly all actives have IC50 up to about 0.98 µM;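 note: inhibitors leave more ATP so luminescence rises with inhibition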). Particulars: recombinant PfCDPK1, Kinase-Glo ATP depletion luminescence. A general note: Kinase-Glo measures the ATP left after a reaction by luminescence.
Assay [6] addresses Plasmodium falciparum protein kinase 6 (PK6, PF3D7_1337100) (UniProt Q8IDW1). As to the kind of experiment: PfPK6 kinase inhibitors, biochemical, TCAMS library (AID 1159586). The note with it: recombinant PfPK6, Kinase-Glo ATP depletion luminescence.
Assay [7] concerns the target Protein kinase 7 (PK7), Plasmodium falciparum 3D7 (PF3D7_0213400) (UniProt Q7YTF7). As to the kind of experiment: inhibition of Plasmodium PK7 catalytic activity – biochemical, TCAMS antimalarial set, Kinase-Glo luminescence (AID 1159587). Particulars: recombinant PfPK7, Kinase-Glo ATP depletion luminescence.
The target of assay [8] is Calcium-dependent protein kinase 4 (Plasmodium falciparum (isolate 3D7)) (UniProt Q8IBS5). As to the kind of experiment: PfCDPK4 kinase inhibitors, biochemical, TCAMS library (AID 1159588; cut-off not given, nearly all actives have IC50 up to about 0.91 µM). Particulars: recombinant PfCDPK4, Kinase-Glo ATP depletion luminescence.
Calcium-dependent protein kinase 4 (Plasmodium falciparum (isolate 3D7)), sequence (Q8IBS5 whole entry, looked up): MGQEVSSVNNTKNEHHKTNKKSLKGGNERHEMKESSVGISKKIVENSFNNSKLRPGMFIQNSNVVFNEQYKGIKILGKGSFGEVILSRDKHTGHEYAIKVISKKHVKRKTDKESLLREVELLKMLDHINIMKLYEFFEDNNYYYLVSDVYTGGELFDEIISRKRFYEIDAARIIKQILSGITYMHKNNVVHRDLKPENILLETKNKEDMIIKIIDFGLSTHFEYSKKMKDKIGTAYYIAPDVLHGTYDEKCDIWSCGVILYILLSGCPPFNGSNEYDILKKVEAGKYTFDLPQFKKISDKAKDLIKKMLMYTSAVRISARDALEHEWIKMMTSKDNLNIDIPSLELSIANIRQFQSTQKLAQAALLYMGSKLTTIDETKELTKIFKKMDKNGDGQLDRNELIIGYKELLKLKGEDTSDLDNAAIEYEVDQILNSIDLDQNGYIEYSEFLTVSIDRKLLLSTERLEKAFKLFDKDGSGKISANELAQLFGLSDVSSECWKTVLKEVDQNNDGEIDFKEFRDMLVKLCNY

Plasmodium falciparum protein kinase 6 (PK6, PF3D7_1337100), sequence (Q8IDW1 1-305): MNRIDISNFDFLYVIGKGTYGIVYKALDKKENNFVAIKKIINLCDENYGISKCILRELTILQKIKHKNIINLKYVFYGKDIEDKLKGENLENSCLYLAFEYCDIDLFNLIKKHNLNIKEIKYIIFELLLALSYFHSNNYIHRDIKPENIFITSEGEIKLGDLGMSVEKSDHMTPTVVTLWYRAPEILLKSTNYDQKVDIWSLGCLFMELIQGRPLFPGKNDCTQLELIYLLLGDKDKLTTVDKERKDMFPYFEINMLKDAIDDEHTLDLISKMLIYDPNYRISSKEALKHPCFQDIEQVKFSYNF
Calcium-dependent protein kinase 1 (Plasmodium falciparum (isolate 3D7)), sequence (P62344 whole entry, looked up): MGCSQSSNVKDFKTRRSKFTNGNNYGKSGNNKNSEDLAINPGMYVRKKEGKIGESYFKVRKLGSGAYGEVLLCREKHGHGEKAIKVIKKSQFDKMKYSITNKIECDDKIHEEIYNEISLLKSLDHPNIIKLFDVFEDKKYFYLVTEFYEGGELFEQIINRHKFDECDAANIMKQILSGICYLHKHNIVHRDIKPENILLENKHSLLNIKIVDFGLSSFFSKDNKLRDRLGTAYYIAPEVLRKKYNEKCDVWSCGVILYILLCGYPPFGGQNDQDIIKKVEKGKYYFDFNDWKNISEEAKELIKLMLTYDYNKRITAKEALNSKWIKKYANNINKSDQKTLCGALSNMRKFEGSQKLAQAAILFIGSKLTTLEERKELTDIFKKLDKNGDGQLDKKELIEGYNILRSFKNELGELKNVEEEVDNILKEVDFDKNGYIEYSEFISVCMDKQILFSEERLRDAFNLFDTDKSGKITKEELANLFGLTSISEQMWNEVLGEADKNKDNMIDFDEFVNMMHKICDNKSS
Protein kinase 7 (PK7), Plasmodium falciparum 3D7 (PF3D7_0213400), sequence (Q7YTF7 1-343): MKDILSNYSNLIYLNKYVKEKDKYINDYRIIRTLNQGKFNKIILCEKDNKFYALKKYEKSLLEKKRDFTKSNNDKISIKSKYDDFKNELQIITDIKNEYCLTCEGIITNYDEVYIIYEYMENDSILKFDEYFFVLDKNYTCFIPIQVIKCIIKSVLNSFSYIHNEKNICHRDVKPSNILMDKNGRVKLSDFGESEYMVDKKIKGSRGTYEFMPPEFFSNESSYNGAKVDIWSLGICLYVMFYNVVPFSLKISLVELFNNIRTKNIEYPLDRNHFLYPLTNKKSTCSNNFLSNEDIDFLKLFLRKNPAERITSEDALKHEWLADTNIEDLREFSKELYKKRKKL

What is called inhibition is the change of the read-out against control, counted positive when it falls. On to `CCC(C)c1cccc(C(C)CC)c1OCCCON1C(N)=NC(N)=NC1(C)C` (centres undefined), for which the figures for the growth inhibition in assay [1] and in assay [4] were 98% (active) and 91% (active), respectively. In addition, the results for the inhibition in assay [2] and in assay [3] were 51% (active) and -4%, respectively. Further, the result in assay [5], in assay [6], in assay [7] and in assay [8] was inactive.

Regarding `COc1cccc(C(=O)NCCc2cccc(Cl)c2)c1Oc1ccccc1`, the growth inhibition is 90% (active) in assay [1] and 97% (active) in assay [4]. The inhibition in assay [2] was 28%; in assay [3], -1%. Moreover, the outcome in assay [5], in assay [6], in assay [7] and in assay [8] was inactive.

Take `O=S(=O)(NC1CCN(c2ccnc3cc(Cl)ccc23)C1)c1cccc(F)c1` (centres undefined): the growth inhibition was 88% (active) in assay [1] and 98% (active) in assay [4]. In addition, the inhibition in assay [2] was 19%; in assay [3], 5%. In addition, the result in assay [5], in assay [6], in assay [7] and in assay [8] was inactive.

`CNCCNCc1ccc(-c2ccc(-c3nc4ccc(C(F)(F)F)cc4[nH]3)s2)cc1`: the results for the growth inhibition in assay [1] and in assay [4] were 100% (active) and 99% (active), respectively. The results for the inhibition in assay [2] and in assay [3] were 30% and -2%, respectively. Further, the outcome in assay [5], in assay [6], in assay [7] and in assay [8] was inactive.

In the case of `CC(C)(C)c1ccc(NC(=O)c2ccc(CN3CCCN(Cc4cccc(C#N)c4)CC3)cc2)cc1`, the growth inhibition in assay [1] was 12%; in assay [4], 99% (active). The inhibition in assay [2] was 54% (active); in assay [3] it was -5%. Further, the outcome in assay [5], in assay [6], in assay [7] and in assay [8] was inactive.

Regarding `COCCNCc1nc(-c2ccc3c(Nc4ccc(Cl)cc4F)ccnc3c2)cs1`, the growth inhibition is 100% (active) in assay [1] and 101% (active) in assay [4]. Also, the inhibition in assay [2] was -4%; in assay [3], -1%. The outcome in assay [5], in assay [6], in assay [7] and in assay [8] was inactive.

For the compound `OCC1CCN(Cc2ccc(-c3cccc(-c4nc5ccccc5[nH]4)c3)cc2)CC1`, the growth inhibition in assay [1] is 6%; in assay [4] it was 101% (active). In addition, the inhibition was 21% in assay [2] and -1% in assay [3]. The result in assay [5], in assay [6], in assay [7] and in assay [8] was inactive.

As for `COc1ccc(CNCc2ccc(F)cc2)cc1-c1ccc(S(=O)(=O)NCCN2CCCC2)s1`, the growth inhibition is 65% (active) in assay [1] and 101% (active) in assay [4]. For the same compound, the figures for the inhibition in assay [2] and in assay [3] were 61% (active) and -1%, respectively. In addition, the outcome in assay [5], in assay [6], in assay [7] and in assay [8] was inactive.

For `COc1cccc(OC2CCN(C(=O)c3ccc(-c4ccc(N5CCCC5=O)cc4C)cc3)CC2)c1`, the growth inhibition is 80% (active) in assay [1] and 85% (active) in assay [4]. Besides, the inhibition was 42% in assay [2] and -3% in assay [3]. In addition, the outcome in assay [5], in assay [6], in assay [7] and in assay [8] was inactive.

Turning to `CN1CCN(c2ccnc3ccc(NC(=O)Cc4ccc5ccccc5c4)cc23)CC1`, the figures for the growth inhibition in assay [1] and in assay [4] were 89% (active) and 100% (active), respectively. Also, the inhibition in assay [2] was 6%; in assay [3], -2%. In addition, the result in assay [5], in assay [6], in assay [7] and in assay [8] was inactive.

Turning to `O=C(Cc1ccccc1)NC(CCN1CCC(N(C2CC2)S(=O)(=O)c2cccc(C(F)(F)F)c2)CC1)c1ccc(Cl)c(Cl)c1` (centres undefined), the growth inhibition is 27% in assay [1] and 85% (active) in assay [4]. Moreover, the results for the inhibition in assay [2] and in assay [3] were 19% and 6%, respectively. For the same compound, the outcome in assay [5], in assay [6], in assay [7] and in assay [8] was inactive.

On to `CN1CCN(CCCN(Cc2csc(-c3ccc(CNCc4ccccc4)cc3)n2)S(=O)(=O)c2ccc(F)cc2)CC1`, for which the figures for the growth inhibition in assay [1] and in assay [4] were 80% (active) and 101% (active), respectively. The inhibition is 21% in assay [2] and 3% in assay [3]. Also, the outcome in assay [5], in assay [6], in assay [7] and in assay [8] was inactive.

As for `O=C(NCCCCN1CC=C(c2ccc3c(c2OCc2ccccc2)CCCC3)CC1)c1ccc(-c2ccc(C(F)(F)F)cc2)cc1`, the growth inhibition was 82% (active) in assay [1] and 97% (active) in assay [4]. Further, the inhibition in assay [2] was 19%; in assay [3], -5%. The outcome in assay [5], in assay [6], in assay [7] and in assay [8] was inactive.

As to `Cc1noc(C)c1-c1cccc(CNCc2cccc(-c3ccc(-c4nc5ccc(C(F)(F)F)cc5[nH]4)s3)c2)c1`, the growth inhibition in assay [1] is 95% (active); in assay [4], 100% (active). Also, the inhibition in assay [2] was 23%; in assay [3] it was 0%. Besides, the outcome in assay [5], in assay [6], in assay [7] and in assay [8] was inactive.

For the compound `Nc1nc(N)c2c(ccc3c2cnn3S(=O)(=O)N2CCCC2)n1`, the growth inhibition in assay [1] was 3%; in assay [4] it was 93% (active). The results for the inhibition in assay [2] and in assay [3] were 70% (active) and 2%, respectively. The outcome in assay [5], in assay [6], in assay [7] and in assay [8] was inactive.

For `CCN1CCC(NCc2ccc(-c3ccc(Cl)s3)cc2)CC1`, the growth inhibition was 23% in assay [1] and 96% (active) in assay [4]. The inhibition in assay [2] was 42%; in assay [3], -4%. Also, the result in assay [5], in assay [6], in assay [7] and in assay [8] was inactive.

For the compound `Cc1cccc(-n2nc(C)c3c2NC(=O)CC3C(=O)c2ccc(Cl)s2)c1` (centres undefined), the growth inhibition in assay [1] is 85% (active); in assay [4] it was 92% (active). The inhibition in assay [2] is 13%; in assay [3] it was -1%. Further, the outcome in assay [5], in assay [6], in assay [7] and in assay [8] was inactive.

With `C[C@@H](Oc1cc(-n2cnc3cc(SCCN4CCN(C)CC4)ccc32)sc1C(N)=O)c1ccccc1Cl`, the values for the growth inhibition in assay [1] and in assay [4] were 65% (active) and 90% (active), respectively. In addition, the inhibition in assay [2] is 46%; in assay [3], -1%. Moreover, the outcome in assay [5], in assay [6], in assay [7] and in assay [8] was inactive.
